Among all 360,000 compounds or so, about 3,000 (0.83%) were called active. Shown is part of a subset that was picked to be rich in actives. Values without a mark were called inactive. Cut-off read from the data, not from the text of the source: active = inhibition above about 38%; inactive = the rest.
target: G-protein coupled receptor 183 (Homo sapiens) (UniProt P32249); assay: EBI2 receptor antagonists, beta-arrestin recruitment, primary screen, cell-based, luminescence, 7a,25-OHC stimulation, uHTS (AID 651636); conditions: 7a,25-OHC stimulated, at 5 µM, active compounds read high;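 note: enzyme fragment complementation signal reports receptor beta-arrestin coupling in cells; 0% = agonist plus DMSO wells and 100% = wells without agonist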
Sequence (P32249 whole entry, looked up, the tested form may be a part): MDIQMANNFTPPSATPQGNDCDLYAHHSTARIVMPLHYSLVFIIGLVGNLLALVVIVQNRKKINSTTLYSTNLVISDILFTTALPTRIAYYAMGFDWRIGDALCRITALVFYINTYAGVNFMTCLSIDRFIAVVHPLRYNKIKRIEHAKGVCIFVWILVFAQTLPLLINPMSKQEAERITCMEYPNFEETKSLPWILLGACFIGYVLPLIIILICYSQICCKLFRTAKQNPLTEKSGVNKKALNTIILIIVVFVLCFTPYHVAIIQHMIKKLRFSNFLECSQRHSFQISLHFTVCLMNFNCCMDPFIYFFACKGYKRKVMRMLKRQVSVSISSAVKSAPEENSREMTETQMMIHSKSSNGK

| SMILES | inhibition |
| --- | --- |
| CCN(CC(=O)NCc1cccs1)C(=O)/C=C/c1ccc(C)cc1 | 92% (active) |
| Cc1cccc(N(CC(=O)Nc2ccc(-c3nc4ccc(C)cc4s3)cc2)S(C)(=O)=O)c1 | 9.99% |
| CC(CNS(=O)(=O)c1ccc(Br)cc1)CN(C)C (configuration not stated) | 0.0488% |
| Cc1cccc(-c2nc(CS(=O)CC(=O)NC(C)CCc3ccccc3)c(C)o2)c1 (configuration not stated) | 0.721% |
| O=C(CCNS(=O)(=O)c1ccccc1)NCCSc1ccc(Br)cc1 | 51.2% (active) |
| CC(C)CN1C(=O)CN(S(C)(=O)=O)CC1(C)C(=O)NCc1ccccc1 (configuration not stated) | -1.75% |
| CC1CCN(S(=O)(=O)c2ccc3[nH]c(=O)ccc3c2)CC1 | -4.98% |
| COc1ccc(NC(=O)N2CCCC(C(=O)Nc3ccccc3OC)C2)cc1 (configuration not stated) | 18.7% |
| Cc1cccn2c(=O)c(/C=C(\C#N)S(=O)(=O)c3ccc(Cl)cc3)c(N3CCC(C(N)=O)CC3)nc12 | -5.33% |
| COC(=O)C[C@@H]1C=C[C@@H](NC(=O)c2ccc3c(c2)OCO3)[C@@H](CO)O1 | 0.556% |
| CN1CCN(C(=O)Cn2c(C(F)(F)F)nc3ccccc32)CC1 | -3.36% |
| C=CCN(Cc1nc(-c2cc(OC)c3c(c2)OCO3)oc1C)C1CCS(=O)(=O)C1 (configuration not stated) | -4.13% |
| CC(C)CCN1CCN(C/C=C/c2ccco2)CC1CCO (configuration not stated) | 2.4% |
| CCCn1nc(NC(=O)C(C)C)c2cc3cc(OC)ccc3nc21 | 16.4% |
| O=C(c1cc2ccccc2o1)N1CCN(S(=O)(=O)c2ccc(Cl)s2)CC1 | 91.3% (active) |
| CCOc1ccc(N(CC(=O)OC)S(=O)(=O)c2c(C)noc2C)cc1 | 1.12% |
| CC(C)Cc1ccc(-c2cc3nc(NCc4cccc(Cl)c4)ccn3n2)cc1 | 47.4% (active) |
| Cn1c(=O)c(=O)n(C)c2cc(S(=O)(=O)CCC(=O)N3CCCCC3)ccc21 | -3.96% |
| O=C(OCc1nnc(-c2ccccc2)o1)c1cc(=O)[nH]c2ccccc12 | -5.82% |
| Cc1cccc(C)c1-n1nnnc1C(CCc1ccccc1)N1CCN(C/C=C/c2ccccc2)CC1 (configuration not stated) | 39.8% (active) |
| O=C(NCCc1ccccc1)Oc1ccc(Cl)cc1 | -9.27% |
| Cc1ccc(OCCNC(=O)CCNS(=O)(=O)c2ccc(Br)cc2)cc1 | 45.9% (active) |
| CCOc1cc(-c2noc(CCC(=O)N3CCOCC3)n2)ccc1OC | -2.72% |
| O=C(NCCNc1ccc([N+](=O)[O-])cc1)c1cccc2c(Br)cccc12 | 44.2% (active) |
| Cn1c(N)c(C(=O)COC(=O)C23CC4CC(CC(C4)C2)C3)c(=O)n(C)c1=O | -6.77% |
| C/C=C/C=C/C(=O)OCC(=O)Nc1ccc(Cl)cc1 | 1.78% |
| Cc1ccc(C)c(NC(=O)CN(C)C(=O)COc2ccc3ccccc3c2)c1 | 27.2% |
